About 8,800 targets were measured; listed, in parts, are those with a hit and a random draw of the rest. About 0.5% of all pairs of compound and target were hits. A number with no mark means an inactive call.
What was measured:
Experiment in all cases: log2 fold change, soluble protein after heating vs DMSO (PISA); higher = thermal stabilisation; K562 lysate, 10 uM; active = over 0.2 and 3.5 SD of the protein, either way, in both replicates (recomputed)
nilotinib = compound: Cc1cn(-c2cc(NC(=O)c3ccc(C)c(Nc4nccc(-c5cccnc5)n4)c3)cc(C(F)(F)F)c2)cn1 [nilotinib]
Method in brief: (§1)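 Following dounce homogenisation of K562 pellets in PBS pH 7.4 with 1 mM MgCl2, crude extract at 1 mg/mL protein was incubated for 30 min with 10 μM compound. Aliquots were then heated for 3 min over 48°C-58°C and pooled, NP-40 was added to 0.5% at 4°C, and soluble protein was recovered as the supernatant at 21,000xg for 90 min. Channel-sum-equalised TMTpro 16plex LC-MS/MS quantified this protein. Each value, from duplicates, is a log-two fold change in thermal stability relative to solvent controls.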

[1] = compound: Cc1nc(Nc2n[nH]c3c2CN(C(=O)N[C@H](CN(C)C)c2ccccc2)C3(C)C)c2sccc2n1
Method in brief: as §1

dasatinib = compound: Cc1nc(Nc2ncc(C(=O)Nc3c(C)cccc3Cl)s2)cc(N2CCN(CCO)CC2)n1 [dasatinib]
Method in brief: as §1

[2] = compound: Cc1ncc(-c2ccnc(Nc3ccc(S(C)(=O)=O)cc3)n2)n1C(C)C
Method in brief: as §1

[3] = compound: Cn1cc(-c2ccc3c(c2)CCN3C(=O)Cc2cccc(C(F)(F)F)c2)c2c(N)ncnc21
Method in brief: as §1

quisinostat = compound: Cn1cc(CNCC2CCN(c3ncc(C(=O)NO)cn3)CC2)c2ccccc21 [quisinostat]
Method in brief: as §1

tipifarnib = compound: Cn1cncc1[C@@](N)(c1ccc(Cl)cc1)c1ccc2c(c1)c(-c1cccc(Cl)c1)cc(=O)n2C [tipifarnib]
Method in brief: as §1

[4] = compound: NC(=O)Nc1cc(-c2cccc(F)c2)sc1C(=O)N[C@H]1CCCNC1
Method in brief: as §1

[5] = compound: NC(=O)c1cnc(N[C@@H]2CCCC[C@@H]2N)nc1Nc1cccc(-n2nccn2)c1
Method in brief: as §1

[6] = compound: NC1(c2ccc(-c3nc4ccn5c(=O)[nH]nc5c4cc3-c3ccccc3)cc2)CCC1
Method in brief: as §1

UniProt Q96I23, sequence (Q96I23 whole entry, looked up): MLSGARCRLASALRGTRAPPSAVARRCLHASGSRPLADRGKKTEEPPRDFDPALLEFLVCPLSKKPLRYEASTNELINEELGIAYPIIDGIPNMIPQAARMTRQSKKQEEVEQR
UniProt P0CAP2, sequence (P0CAP2 whole entry, looked up): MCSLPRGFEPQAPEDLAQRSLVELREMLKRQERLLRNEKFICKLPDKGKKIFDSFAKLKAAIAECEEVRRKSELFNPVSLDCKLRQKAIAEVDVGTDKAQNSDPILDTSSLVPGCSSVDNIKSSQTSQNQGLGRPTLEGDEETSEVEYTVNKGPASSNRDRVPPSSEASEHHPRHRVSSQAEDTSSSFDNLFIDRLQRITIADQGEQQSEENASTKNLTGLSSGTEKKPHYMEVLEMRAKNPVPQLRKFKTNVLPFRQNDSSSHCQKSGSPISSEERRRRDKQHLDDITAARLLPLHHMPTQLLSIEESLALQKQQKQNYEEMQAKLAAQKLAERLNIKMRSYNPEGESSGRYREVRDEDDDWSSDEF
UniProt P29350, sequence (P29350 whole entry, looked up): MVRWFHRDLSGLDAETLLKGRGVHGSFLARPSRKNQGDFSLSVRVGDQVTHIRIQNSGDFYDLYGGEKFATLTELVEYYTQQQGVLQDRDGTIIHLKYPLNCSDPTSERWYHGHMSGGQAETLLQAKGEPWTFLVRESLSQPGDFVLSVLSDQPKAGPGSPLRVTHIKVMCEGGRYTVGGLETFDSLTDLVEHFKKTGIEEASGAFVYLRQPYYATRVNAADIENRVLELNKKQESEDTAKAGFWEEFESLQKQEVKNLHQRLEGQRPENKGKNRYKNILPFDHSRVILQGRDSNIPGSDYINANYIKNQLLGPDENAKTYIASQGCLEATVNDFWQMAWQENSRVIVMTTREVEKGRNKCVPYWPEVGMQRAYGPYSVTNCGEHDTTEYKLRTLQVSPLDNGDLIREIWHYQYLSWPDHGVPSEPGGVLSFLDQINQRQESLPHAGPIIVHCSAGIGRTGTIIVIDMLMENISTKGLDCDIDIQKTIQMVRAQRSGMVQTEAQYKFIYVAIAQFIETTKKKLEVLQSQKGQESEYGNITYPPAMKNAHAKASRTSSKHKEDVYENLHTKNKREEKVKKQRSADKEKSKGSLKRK
UniProt Q9HBH1, sequence (Q9HBH1 whole entry, looked up): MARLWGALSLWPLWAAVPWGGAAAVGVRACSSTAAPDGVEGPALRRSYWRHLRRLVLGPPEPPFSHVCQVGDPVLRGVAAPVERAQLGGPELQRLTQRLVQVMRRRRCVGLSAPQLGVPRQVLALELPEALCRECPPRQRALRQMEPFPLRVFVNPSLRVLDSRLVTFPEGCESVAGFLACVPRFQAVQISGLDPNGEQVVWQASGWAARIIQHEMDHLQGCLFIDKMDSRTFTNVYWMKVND
UniProt Q13362, sequence (Q13362 whole entry, looked up): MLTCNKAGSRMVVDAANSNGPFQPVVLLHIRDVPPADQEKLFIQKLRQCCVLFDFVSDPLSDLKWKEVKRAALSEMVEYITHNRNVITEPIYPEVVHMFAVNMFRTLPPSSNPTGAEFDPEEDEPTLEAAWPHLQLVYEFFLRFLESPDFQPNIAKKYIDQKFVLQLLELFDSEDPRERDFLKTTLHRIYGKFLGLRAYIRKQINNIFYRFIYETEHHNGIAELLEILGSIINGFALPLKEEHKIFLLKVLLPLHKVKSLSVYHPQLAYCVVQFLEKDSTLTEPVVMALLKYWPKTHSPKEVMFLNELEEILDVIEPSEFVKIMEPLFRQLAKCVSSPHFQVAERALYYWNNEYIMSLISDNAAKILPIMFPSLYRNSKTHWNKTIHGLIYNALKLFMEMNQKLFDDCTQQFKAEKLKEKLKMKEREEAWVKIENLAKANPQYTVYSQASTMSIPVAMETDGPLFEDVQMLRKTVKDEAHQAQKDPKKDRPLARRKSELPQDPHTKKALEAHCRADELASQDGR
UniProt Q8WUM4, sequence (Q8WUM4 whole entry, looked up): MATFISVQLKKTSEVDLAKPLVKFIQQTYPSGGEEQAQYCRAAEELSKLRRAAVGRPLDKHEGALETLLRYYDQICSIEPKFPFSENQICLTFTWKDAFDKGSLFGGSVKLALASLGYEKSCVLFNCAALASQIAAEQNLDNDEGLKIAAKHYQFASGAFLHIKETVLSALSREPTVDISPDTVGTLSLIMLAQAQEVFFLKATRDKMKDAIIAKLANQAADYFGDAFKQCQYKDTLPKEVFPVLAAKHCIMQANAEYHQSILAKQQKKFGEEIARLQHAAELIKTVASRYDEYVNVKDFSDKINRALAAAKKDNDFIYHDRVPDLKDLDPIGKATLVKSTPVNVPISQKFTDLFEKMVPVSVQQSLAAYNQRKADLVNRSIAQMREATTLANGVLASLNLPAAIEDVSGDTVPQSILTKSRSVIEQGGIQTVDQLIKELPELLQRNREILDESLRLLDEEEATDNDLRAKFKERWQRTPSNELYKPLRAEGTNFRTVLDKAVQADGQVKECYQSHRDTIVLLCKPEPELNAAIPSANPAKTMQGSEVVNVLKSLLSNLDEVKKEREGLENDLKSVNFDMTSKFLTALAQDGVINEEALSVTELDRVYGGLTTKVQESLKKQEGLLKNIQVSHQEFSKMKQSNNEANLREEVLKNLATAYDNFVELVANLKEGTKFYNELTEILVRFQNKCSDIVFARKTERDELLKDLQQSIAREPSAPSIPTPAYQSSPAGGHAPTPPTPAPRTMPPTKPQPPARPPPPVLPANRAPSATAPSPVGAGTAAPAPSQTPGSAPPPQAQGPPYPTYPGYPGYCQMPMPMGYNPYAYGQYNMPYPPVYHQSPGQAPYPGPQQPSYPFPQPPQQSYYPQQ
UniProt Q9Y4D7, sequence (Q9Y4D7 whole entry, looked up): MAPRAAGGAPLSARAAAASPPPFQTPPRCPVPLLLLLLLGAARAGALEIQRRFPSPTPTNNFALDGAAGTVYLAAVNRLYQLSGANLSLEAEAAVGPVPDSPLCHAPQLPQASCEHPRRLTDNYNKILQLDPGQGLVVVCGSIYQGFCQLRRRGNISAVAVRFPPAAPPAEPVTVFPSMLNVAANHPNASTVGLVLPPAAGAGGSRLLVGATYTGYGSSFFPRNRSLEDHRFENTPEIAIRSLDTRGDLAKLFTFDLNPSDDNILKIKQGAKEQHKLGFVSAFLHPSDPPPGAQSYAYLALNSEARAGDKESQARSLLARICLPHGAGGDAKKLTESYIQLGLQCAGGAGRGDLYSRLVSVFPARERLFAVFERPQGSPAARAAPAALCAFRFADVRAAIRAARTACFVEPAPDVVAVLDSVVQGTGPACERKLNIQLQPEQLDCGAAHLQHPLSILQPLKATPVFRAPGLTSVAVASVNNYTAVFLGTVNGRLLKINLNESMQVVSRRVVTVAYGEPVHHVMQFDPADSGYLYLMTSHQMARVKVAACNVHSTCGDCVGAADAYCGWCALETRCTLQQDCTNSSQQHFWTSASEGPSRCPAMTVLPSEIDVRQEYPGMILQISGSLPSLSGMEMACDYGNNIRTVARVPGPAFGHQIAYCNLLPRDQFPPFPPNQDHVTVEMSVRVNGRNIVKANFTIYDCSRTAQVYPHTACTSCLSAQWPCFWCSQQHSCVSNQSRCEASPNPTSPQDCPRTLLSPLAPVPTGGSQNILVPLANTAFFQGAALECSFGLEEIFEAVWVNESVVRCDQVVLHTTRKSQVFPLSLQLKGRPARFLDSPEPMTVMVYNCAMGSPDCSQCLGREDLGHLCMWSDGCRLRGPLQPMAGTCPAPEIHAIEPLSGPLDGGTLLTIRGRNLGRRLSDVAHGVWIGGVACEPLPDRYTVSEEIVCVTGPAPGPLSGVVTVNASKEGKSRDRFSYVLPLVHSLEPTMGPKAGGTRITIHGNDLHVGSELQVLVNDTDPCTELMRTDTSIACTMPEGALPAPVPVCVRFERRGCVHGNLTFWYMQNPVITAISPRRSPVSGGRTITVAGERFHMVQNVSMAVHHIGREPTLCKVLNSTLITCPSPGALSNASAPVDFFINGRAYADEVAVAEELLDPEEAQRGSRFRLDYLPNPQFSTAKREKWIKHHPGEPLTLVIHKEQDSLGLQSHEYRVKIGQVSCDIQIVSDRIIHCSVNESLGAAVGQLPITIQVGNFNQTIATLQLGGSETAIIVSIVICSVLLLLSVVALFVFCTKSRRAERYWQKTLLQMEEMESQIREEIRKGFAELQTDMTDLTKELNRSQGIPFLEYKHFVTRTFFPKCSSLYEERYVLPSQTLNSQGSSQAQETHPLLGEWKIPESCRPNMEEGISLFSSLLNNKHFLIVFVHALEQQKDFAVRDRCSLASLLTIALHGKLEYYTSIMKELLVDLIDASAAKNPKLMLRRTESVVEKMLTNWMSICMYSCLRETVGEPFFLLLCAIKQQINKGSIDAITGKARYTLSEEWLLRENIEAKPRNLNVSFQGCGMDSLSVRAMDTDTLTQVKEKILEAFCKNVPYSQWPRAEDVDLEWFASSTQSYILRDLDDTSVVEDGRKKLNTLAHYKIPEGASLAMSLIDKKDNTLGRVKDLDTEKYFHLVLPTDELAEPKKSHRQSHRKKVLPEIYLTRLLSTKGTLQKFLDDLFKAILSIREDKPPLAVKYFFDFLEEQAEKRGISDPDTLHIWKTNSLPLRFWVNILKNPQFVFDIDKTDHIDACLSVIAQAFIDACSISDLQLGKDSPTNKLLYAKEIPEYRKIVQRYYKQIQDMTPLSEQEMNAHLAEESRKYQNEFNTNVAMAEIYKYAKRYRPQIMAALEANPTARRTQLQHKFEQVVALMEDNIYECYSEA
UniProt O00264, sequence (O00264 whole entry, looked up): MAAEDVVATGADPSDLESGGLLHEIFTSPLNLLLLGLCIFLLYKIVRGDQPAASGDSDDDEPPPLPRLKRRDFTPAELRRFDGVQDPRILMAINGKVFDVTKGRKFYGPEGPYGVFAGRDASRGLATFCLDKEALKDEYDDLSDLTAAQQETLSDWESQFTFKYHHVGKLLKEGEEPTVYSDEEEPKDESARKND
UniProt Q9UHV9, sequence (Q9UHV9 whole entry, looked up): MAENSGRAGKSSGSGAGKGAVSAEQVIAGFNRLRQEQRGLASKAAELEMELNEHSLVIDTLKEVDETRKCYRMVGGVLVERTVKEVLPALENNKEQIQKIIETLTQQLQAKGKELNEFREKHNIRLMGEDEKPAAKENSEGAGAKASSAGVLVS

Target | log2 fold change (nilotinib) | log2 fold change [1] | log2 fold change (dasatinib) | log2 fold change [2] | log2 fold change [3] | log2 fold change (quisinostat) | log2 fold change (tipifarnib) | log2 fold change [4] | log2 fold change [5] | log2 fold change [6]
PIK3CB (UniProt P42338) | 0.015 | 0.021 | -0.072 | 0.094 | 0.055 | -0.05 | -0.032 | 0.053 | 0.015 | 0.44 (active)
PLEKHF1 (UniProt Q96S99) | -0.03 | -0.028 | -0.016 | 0.012 | -0.027 | -0.009 | -0.012 | 0.021 | -0.002 | -0.023
POLR2M (UniProt P0CAP2) | -0.033 | -0.014 | -0.032 | 0.012 | -0.056 | -0.015 | 0.007 | 0.012 | 0.002 | 0.014
PDCD6IP isoform 2 (UniProt Q8WUM4) | -0.018 | 0.007 | -0.042 | 0.004 | 0.022 | 0.002 | 0.016 | -0.001 | 0.018 | 0.002
PTPN1 (UniProt P18031) | -0.001 | 0.019 | -0.062 | 0.007 | 0.027 | -0.051 | -0.032 | 0.039 | 0.026 | 0.021
POLD1 (UniProt P28340) | 0.029 | -0.004 | -0.023 | -0.011 | 0.011 | 0.01 | -0.011 | 0.015 | 0.006 | 0.003
PRKAR2B (UniProt P31323) | 0.023 | -0.078 | -0.104 | 0.013 | 0.031 | 0.073 | 0.019 | -0.1 | -0.028 | 0.013
PTPN6 isoform 4 (UniProt P29350) | -0.002 | -0.028 | 0.028 | -0.043 | 0.071 | 0.01 | 0.055 | -0.03 | -0.128 | 0.062
PDCD10 (UniProt Q9BUL8) | 0.006 | 0.121 | 0.077 | 0.03 | 0.013 | -0.053 | -0.005 | 0.114 | -0.018 | 0.004
PRKCSH (UniProt P14314) | 0.01 | 0.016 | 0.037 | 0.041 | -0.003 | 0.088 | 0.008 | -0.006 | -0.004 | 0.036
PRKCSH (UniProt K7ELL7) | -0.013 | -0.163 | 0.014 | 0.125 | -0.015 | 0.04 | 0.024 | 0.024 | -0.032 | -0.031
PTS (UniProt Q03393) | 0.172 | 0.024 | 0 | -0.018 | 0.082 | -0.083 | 0.112 | 0.126 | 0.006 | -0.077
QKI (UniProt Q96PU8) | -0.053 | 0.006 | -0.02 | 0.062 | -0.038 | -0.013 | -0.024 | 0.055 | -0.005 | -0.008
PWP1 (UniProt Q13610) | -0.016 | 0.009 | 0.065 | 0.005 | 0.048 | 0.068 | 0.017 | -0.005 | -0.003 | 0.036
PDF (UniProt Q9HBH1) | 0.014 | 0.002 | -0.037 | 0.02 | 0.067 | -0.064 | -0.012 | 0.022 | -0.034 | 0.056
PIP4K2A (UniProt P48426) | 0.041 | -0.006 | 0.068 | 0.141 | 0.046 | -0.001 | -0.062 | 0.039 | -0.012 | -0.056
PFDN2 (UniProt Q9UHV9) | -0.011 | 0.013 | 0.008 | -0.045 | -0.019 | 0.037 | 0 | -0.018 | -0.028 | 0.053
PYURF (UniProt Q96I23) | -0.03 | 0.051 | 0.002 | 0.004 | 0.048 | 0.011 | -0.009 | -0.075 | -0.064 | -0.006
PGRMC1 (UniProt O00264) | 0.028 | 0.015 | 0.026 | -0.078 | 0.012 | 0.106 | 0.003 | -0.059 | 0.017 | 0.056
PHKG2 (UniProt P15735) | -0.022 | 0.598 (active) | -0.03 | 0.046 | 0.037 | -0.069 | 0.038 | 0.979 (active) | -0.042 | -0.073
PPFIA2 (UniProt O75334) | -0.046 | 0.027 | -0.064 | -0.022 | 0.01 | -0.238 | -0.029 | 0.017 | 0.024 | -0.089
POC5 (UniProt Q8NA72) | 0.01 | 0.058 | -0.159 | 0.09 | -0.081 | 0.007 | 0.005 | -0.005 | -0.128 | 0.034
PRIM1 (UniProt P49642) | 0 | -0.011 | -0.05 | -0.006 | 0.019 | 0.014 | -0.022 | 0.028 | 0.001 | -0.031
PPP2R5C isoform 2 (UniProt Q13362) | -0.028 | 0.021 | -0.02 | -0.068 | 0.028 | 0.347 (active) | 0.028 | -0.284 | – | -0.051
PRKACA (UniProt P17612) | -0.055 | 0.638 (active) | 0.07 | 0.068 | 0.049 | 0.097 | -0.083 | 0.637 (active) | 0.273 | -0.038
POLR2G (UniProt P62487) | 0.01 | -0.02 | -0.024 | 0.007 | 0 | 0.01 | 0.007 | 0.001 | 0.011 | -0.016
PLXND1 (UniProt Q9Y4D7) | -0.006 | 0.043 | -0.045 | 0.092 | 0.013 | -0.093 | 0.014 | -0.047 | – | 0.094
PPIL2 (UniProt Q13356) | -0.032 | 0.014 | 0.064 | 0.008 | -0.004 | -0.063 | -0.038 | 0.018 | -0.063 | 0.011
PMS2 (UniProt P54278) | -0.024 | -0.021 | -0.1 | 0.039 | 0.047 | -0.011 | -0.078 | 0.043 | 0 | -0.006
